# Screening results deposited in PubChem by The Scripps Research Institute Molecular Screening Center.
# SRC1 inh: inhibitors of human steroid receptor coactivator 1 (SRC1); 0.12% of 360,000 active; inhibition, % at 3.6 µM; HEK293 GAL4-SRC1 luciferase reporter, luminescence;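 active = inhibition above the campaign mean plus 3 SD, with each screening campaign given its own cutoff, cut at about 60% in these data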;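 also: 0% = DMSO treated cells and 100% = gossypol at 36 µM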
# NR2F2 inh: blocks human COUP-TFII nuclear receptor. 0.7% of 370,000 active. AID 686940. HEK293T NGFI-A luciferase reporter, luminescence. inhibition, % at 8.6 µM. P24468;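 active = inhibition above a per-plate cutoff, mean inhibition of test wells between control levels plus 3 SD, cut at about 38% in these data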;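 also: cells cotransfected with COUP-TFII expression vector driving the NGFI-A reporter; 0% = median of COUP-TF2 test wells and 100% = reporter-only cells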
# SRC2 inh: inhibits human steroid receptor coactivator 2; HEK293 GAL4-SRC2 luciferase reporter, luminescence; inhibition, % at 9 µM; 0.17% of 370,000 active;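 active = inhibition above the mean inhibition of all tested compounds plus 3 SD, set per campaign, cut at about 52% in these data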;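 also: 0% = DMSO treated cells and 100% = cells given Gossypol at 36 µM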
# SRC3 inh: human NCOA3 inhibition; Q9Y6Q9; HEK293 GAL4-SRC3 luciferase reporter, luminescence; inhibition, % at 3.6 µM; 0.17% of 360,000 active;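 active = inhibition above a per-campaign cutoff, the mean of all compounds plus 3 SD, cut at about 60% in these data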;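 also: 0% = DMSO-treated cells and 100% = gossypol-treated cells at 36 µM; higher means less SRC3-driven luciferase light from the GAL4 reporter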
# NR5A2 inv ag: NR5A2 inverse agonism in reporter assay; O00482; HEK293T StAR-luciferase reporter, LRH-1 transfected, 24 h; inhibition, % at 3.6 µM; 0.13% of 360,000 active;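 active = inhibition above the mean inhibition of all tested compounds plus 3 SD, cut at about 73% in these data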;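 also: 0% = DMSO wells and 100% = reporter-only cells lacking LRH-1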
# VP16 Luc counter: VP16 inhibition counter-screen for COUP-TFII | inhibition, % at 8.5 µM | 25% of 2,500 active | HEK293 Gal4-VP16 luciferase reporter, luminescence | AID 687007 | shares compounds with NR2F2 inh; in the data active = inhibition above about 13%
# COUP-TFII conf: COUP-TFII (NR2F2) inhibition, confirmation assay; shares compounds with NR2F2 inh; HEK293 NGFI-A luciferase reporter, luminescence; inhibition, % at 8.5 µM; 45% of 2,500 active;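 active = mean inhibition over three repeats above a set limit taken from the earlier primary screen, cut at about 38% in these data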;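 also: 100% = cells given the luciferase reporter alone without the COUP-TF2 vector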
# * hit, by the source's call; . = not tested or not shown; ! = not confirmed by another sample. A selection: hits, their analogues and other compounds. The true share with any hit is near 0.84%.
SMILES,SRC1 inh,NR2F2 inh,SRC2 inh,SRC3 inh,NR5A2 inv ag,VP16 Luc counter,COUP-TFII conf
Cc1ccc(OCCCC(=O)Nc2ccc(Cl)c(S(=O)(=O)N3CCOCC3)c2)cc1,17,57*,27,20,15,-5,36
COc1ccc(SCC(=O)c2cc(C)c(OC(=S)N(C)C)c(C)c2)cc1,-19,9,20,14,-18,.,.
COc1ccc([C@@]23Oc4cc(OC)cc(OC)c4[C@]2(O)[C@H](O)[C@H](C(=O)N(C)C)[C@H]3c2ccccc2)cc1,90*,87*,72*,89*,100*,20*,74*
COc1cccc(C(=O)n2ccc3ccc(-c4ccc5ccn(Cc6ccc(C#N)cc6)c5c4)cc32)c1,.,-20,-3,.,.,.,.
COc1ccc(CCNC(=O)C(C)n2nc(C)c3c(C)n(-c4ccc(C)cc4)nc3c2=O)c(OC)c1 (centres undefined),17,61*,9,35,37,4,62*
Cc1ccc(NC(=O)C2(S(=O)(=O)c3ccc(Cl)cc3)CC2)c(Br)c1,-9,-1,8,-6,5,.,.
CC(=O)Oc1ccccc1C(=O)C=Cc1cccc([N+](=O)[O-])c1,-7,47*,-17,6,27,-10,-3
COC(=O)c1c(-c2ccc(C)cc2)csc1NC(=O)Cc1ccc(OC)c(OC)c1,-12,27,-17,-12,0,.,.
Cc1c(C(=O)NCc2ccc3c(c2)OCCO3)sc(=O)n1Cc1ccc(S(=O)(=O)N(C)C)cc1,16,45*,-8,18,26,5,14
COc1ccc(C(=O)NCC2CCN(C(=O)C(=O)c3cc4ccccc4o3)CC2)c(OC)c1,.,2,-10,.,.,.,.
COc1ccc(C(=O)NC2CC3CCCC(C2)N3CC(C)C)cc1OC (centres undefined),0,8,-3,-4,-1,.,.
COc1ccc(-c2c[n+]3c(n2-c2ccc(C)cc2)CCCCC3)cc1,35,71*,22,58,72,10,61*
O=S(=O)(c1ccc(-c2csc(Nc3ccc(Br)cc3)n2)cc1)N1CCCC1,21,9,-18,23,35,.,.
CCN(CC(=O)NCc1ccc(Cl)cc1)C(=O)c1cc(OC)cc(OC)c1,-2,53*,-7,3,-16,-7,-2
COc1ccc(-c2coc3c(C(=O)NCc4ccc(F)c(F)c4)cccc23)c(C)c1,8,47*,6,-22,19,7,28
Cc1cc(N2CCN(C(=O)OC(C)(C)C)C[C@@H]2C)ccc1N1CCS(=O)(=O)CC1,.,12,5,.,.,.,.
Cc1ccc(-c2[nH]c3ccccc3c2SCCNC(=O)c2ccc(S(=O)(=O)N3CCOCC3)cc2)cc1,-24,47*,-6,13,28,-8,-8
Fc1c(-c2ccc3ncnc(NCc4cccs4)c3c2)ccc2c1OCO2,.,-25,.,.,.,.,.
COCC(C)n1c(C)cc(C(=O)COC(=O)c2cccn2C)c1C (centres undefined),30,57*,33,43,22,-42,50*
O=C1/C(=C\c2ccccc2)CN(C(=O)CCN2CCCCC2)C/C1=C/c1ccccc1,-8,63*,40,2,74*,64*,63*
CN(C(=O)CN1CCN(c2cc(-c3ccc(-c4ccccc4)cc3)ncn2)CC1)c1ccccc1,-27,54*,3,0,29,-22,19
C1CCCCCC2(CCCCC1)OCC(CN1CCOCC1)O2 (centres undefined),12,-13,-16,6,7,.,.
C=CCN(c1ccc(C(=O)NCCSc2ccccc2)cc1)S(C)(=O)=O,-21,1,-37,-38,-39,.,.
COc1ccc(-c2csc(NC(=O)C3=NN(c4ccccc4)C(=O)CC3)n2)cc1,17,49*,5,18,7,-25,19
CCc1c(-c2ccccc2F)ncn1CCc1ccccc1OC,.,-6,14,.,.,.,.
SMILES,SRC1 inh,NR2F2 inh,SRC2 inh,SRC3 inh,NR5A2 inv ag,VP16 Luc counter,COUP-TFII conf
Nc1[nH]c(C(=O)c2ccc(Br)cc2)c(-c2cccc3ccccc23)c1C(=O)NCCc1c[nH]c2ccccc12,.,-8,-31,.,.,.,.
COc1cc2ncnc(NCc3ccccc3)c2cc1OC,11,11,11,-7,-2,.,.
CC(=O)c1c(C)[nH]c(C(=O)OCC(=O)Nc2ccc(Cl)c(S(=O)(=O)N(C)C)c2)c1C,10,45*,14,19,19,-3,14
C=C1C[C@@H]2C[C@@H]2CN(S(=O)(=O)c2ccc(C)cc2)[C@@H]1COCc1ccccc1,.,40*,-16,.,19,-8,6
COc1ccccc1NC(=O)c1c(Nc2ccccc2C)sc(C(=O)Nc2cccc(Cl)c2)c1N,17,38*,5,27,26,4,61*
COc1cc(C(=O)OCC(=O)Nc2sccc2C(N)=O)cc(OC)c1OC,31,7,0,34,4,.,.
Cc1c(CC(=O)N[C@@H](CCCNC(N)=O)C(=O)O)c(=O)oc2cc3oc4c(c3cc12)CCCC4,-10,-1,-20,9,2,.,.
C=CCNc1nc(-c2sc(NC(=O)C(C)(C)C)nc2C)c(-n2cc(-c3ccccc3)nn2)s1,.,38*,23,.,26,-5,10
O=C(Nc1cccc(C(=O)NC2CC2)c1)c1ccc(Cl)c(S(=O)(=O)N2CCOCC2)c1,-5,11,-5,-6,12,.,.
Cc1ccc2c(c1)N(C)/C(=C/c1cccc[n+]1C)S2,26,57*,-12,30,44,0,42*
C=C/C(C)=C/C[C@H]1C(=C)CCC2[C@](C)(C(=O)O)CCC[C@@]21C (some centres undefined),-4,.,.,16,8,.,.
CC1CCc2nc(NC(=O)c3ccc(S(=O)(=O)N4CCCc5ccccc54)cc3)sc2C1 (centres undefined),6,3,-6,2,-3,.,.
Cc1cc(=O)c2ccccc2n1CC(=O)NCc1ccccc1,-1,6,5,21,11,.,.
CCc1c(C)nc2ccc(Br)cc2c1SCCC#N,65*,38*,51,64*,-4,12,24
COc1ccc(Cn2c(-c3ccc(C)cc3)c[n+]3ccccc23)cc1,61*,52*,6,50,73*,8,40*
CCCCC(=O)N(C)c1c(C)nc2ccc(C(=O)NCCOc3ccc(OC)cc3)cn12,16,-5,-16,0,7,.,.
Cc1ccc(-c2nnn(CC(=O)N(Cc3cccs3)C(C(=O)NCC3CCCO3)c3ccco3)n2)o1 (centres undefined),-1,3,17,12,16,.,.
Cc1cccc(NS(=O)(=O)c2ccc(NC(=O)N3CCCCC3)cc2)c1,13,48*,20,30,23,2,16
OC[C@@H]1CN(Cc2ccc(-c3ccccc3)cc2)C[C@H](n2cnc3c(Nc4ccccc4)ncnc32)O1,6,59*,32,8,-15,1,30
CCOC(=O)c1[nH]c(C(=O)O)c(OC(=O)CC)c1C,14,-2,-17,4,-7,.,.
CC(=O)N(/N=C1\Sc2ccccc2C1=O)c1ccc(C)cc1C,54,64*,26,64*,63,24*,76*
CCn1c(SCC(=O)Nc2ccc(S(=O)(=O)Nc3cc(C)nc(C)n3)cc2)nc2sc(C)c(C)c2c1=O,.,0,-7,.,.,.,.
